# According to PubChem BioAssay (EPA / NIEHS):
# Several values for one entry are separate records, joined by “and”; a condition that tells them apart may be missing. Equal entries are not always repeated. Records with an inconclusive call do not appear. Some structures have more than one record in an assay (separate samples or runs), and their calls can disagree. Activity calls are given as the source filed them. The calls were made as follows: active = hit-call score of the fitted dose curve at least 0.9, where 1 is the maximum; inconclusive = response in the unintended direction; inactive = score below 0.9.
# Experiment: Tanguay_ZF_120hpf_PFIN_legacy: (Legacy) Oregon State University Tanguay Lab 120 Hour Post-fertilization zebrafish Assay for Pectoral Fin Malformation (AID 2283648);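 also: each larva judged yes or no for fin defect by brightfield with dead larvae skipped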
# Protocol: Tanguay_ZF_120hpf_legacy is a whole embryo, multiplexed endpoint assay using zebrafish larvae exposed for 120 hours post fertilization on a 96-well plate.Tanguay_ZF_120hpf_PFIN_legacy is one of one assay component(s) measured or calculated from the Tanguay_ZF_120hpf_legacy assay. It is designed to make measurements of zebrafish development as detected with brightfield microscopy of developing zebrafish embryos.Data from the assay component Tanguay_ZF_120hpf_PFIN_legacy was analyzed into 1 assay endpoints. This assay endpoint, Tanguay_ZF_120hpf_PFIN_legacy, was analyzed in the positive analysis fitting direction relative to DMSO as the negative control and baseline of activity. Using a type of morphology reporter, gain-of-signal activity can be used to understand changes in developmentals as they relate to the whole embryo. To generalize the intended target to other relatable targets, this assay endpoint is annotated to the zebrafish development intended target family, where the subfamily is pectoral fin morphogenesis.
# Zebrafish husbandry: Tropical 5D wild-type adult zebrafish were housed in at an approximate density of 1000 per 100 gallon tank at the Sinnhuber Aquatic Research Laboratory, Oregon State University, Corvallis, OR. Each tank was kept at standard laboratory conditions of 28C on a 14-h light/10-h dark photoperiod in fish water consisting of reverse osmosis water supplemented with a commercially available salt (Instant Ocean). Spawning funnels were placed into the tanks the night prior, and embryos were collected and staged. To increase bioavailability, the chorion was enzymatically removed using pronase (63.6mg/ml, >/= 3.5U/mg, Sigma-Aldrich: P5147) at 4 hours post fertilization (hpf) using a custom automated dechorionator.Chemical exposures: Six hpf dechorionated embryos were placed 1 embryo per well in a 96-well plate prefilled with 90 ul of EM using automated embryo placement systems (AEPS). Ten microliters of each row of dilution plate 2 was added to 2 exposure plates. The final DMSO concentration used was 0.64% (vol/vol). Thirty-two embryos were also exposed to 5uM trimethyltin chloride (positive control). Plates were sealed to prevent evaporation and foil covered to reduce light exposure and kept in a 28C incubator. Embryos were statically exposed until 120 hpf. At 24 hpf, embryos were assessed for photomotor response using a custom photomotor response analysis tool (PRAT) and for developmental toxicity endpoints (MO24: mortality at 24 hpf, DP: developmental progression, SM: spontaneous movement, and NC: notochord distortion). At 120 hpf, locomotor activity was measured using Viewpoint Zebralab and assessed for 18 endpoints. Zebrafish acquisition and analysis program (ZAAP), a custom program designed to inventory, acquire, and manage zebrafish data, was used to collect developmental endpoints as either present or absent (i.e., binary responses were recorded). If mortality occurred for an embryo (at either 24 or 120 hpf), the non-mortality endpoints were not measured.
SMILES,outcome,AC50
CCN(CC)C(=O)SCc1ccc(Cl)cc1,inactive,
Clc1ccccc1-c1nnc(-c2ccccc2Cl)nn1,inactive,
CCC(C)(C)C(=O)OC1=C(c2ccc(Cl)cc2Cl)C(=O)OC12CCCCC2,inactive,
COP(=O)(OC)OC=C(Cl)Cl,inactive,
Oc1cc(Cl)ccc1Oc1ccc(Cl)cc1Cl,inactive,
CNC(=O)Oc1ccccc1OC(C)C,inactive,
CC(C)OC(=O)Nc1cccc(Cl)c1,inactive,
CC1(C)C(C=C(Cl)Cl)C1C(=O)OC(C#N)c1ccc(F)c(Oc2ccccc2)c1 (stereo not given),inactive,
CNC(=O)Oc1cccc(N=CN(C)C)c1,inactive,
C[C@H]1[C@H](c2ccc(Cl)cc2)SC(=O)N1C(=O)NC1CCCCC1,inactive,
CCOC1Oc2ccc(OS(C)(=O)=O)cc2C1(C)C (stereo not given),inactive,
CNC(=O)/C=C(\C)OP(=O)(OC)OC,inactive,
COc1nn(CSP(=S)(OC)OC)c(=O)s1,inactive,
CCCN(CCC)c1c([N+](=O)[O-])cc(C(F)(F)F)cc1[N+](=O)[O-],inactive,
CN1CSC(=S)N(C)C1,inactive,
CNC(=O)CSP(=S)(OC)OC,inactive,
O=[N+]([O-])/N=C1\NCCN1Cc1ccc(Cl)nc1,inactive,
Oc1ccc(Cl)cc1Cc1ccccc1,inactive,
CCC(C)Nc1c([N+](=O)[O-])cc(C(C)(C)C)cc1[N+](=O)[O-] (stereo not given),inactive,
O=C1c2ccccc2C(=O)N1SC(Cl)(Cl)Cl,inactive,

SMILES,outcome,AC50
O=[N+]([O-])c1c(Cl)c(Cl)c(Cl)c(Cl)c1Cl,inactive,
O=C(NC(=O)c1c(F)cccc1F)Nc1ccc(OC(F)(F)C(F)OC(F)(F)F)c(Cl)c1 (stereo not given),inactive,
O=C(O)C(F)(F)C(F)(F)C(F)(F)C(F)(F)C(F)(F)C(F)(F)C(F)(F)F,inactive,
O=C(Nc1ccccc1)Nc1cnns1,inactive,
OCCOc1ccccc1,inactive,
O=S(=O)(O)C(F)(F)C(F)(F)C(F)(F)C(F)(F)C(F)(F)C(F)(F)C(F)(F)C(F)(F)F,inactive,36 µM (active)
CCC(C)(NC(=O)c1cc(Cl)c(C)c(Cl)c1)C(=O)CCl (stereo not given),inactive,
O=S1OCC2C(CO1)C1(Cl)C(Cl)=C(Cl)C2(Cl)C1(Cl)Cl (stereo not given),inactive,
N#Cc1c(Cl)c(Cl)c(Cl)c(C#N)c1Cl,inactive,
COP(=S)(OC)Oc1ccc([N+](=O)[O-])cc1,inactive,
Cc1[nH]c(=O)n(C(C)(C)C)c(=O)c1Cl,inactive,
CC[C@H](C)[C@H]1O[C@]2(C=C[C@@H]1C)C[C@@H]1C[C@@H](C/C=C(\C)[C@@H](O[C@H]3C[C@H](OC)[C@@H](O[C@H]4C[C@H](OC)[C@@H](O)[C@H](C)O4)[C@H](C)O3)[C@@H](C)/C=C/C=C3\CO[C@@H]4[C@H](O)C(C)=C[C@@H](C(=O)O1)[C@]34O)O2 (tested in a mixture with another compound),inactive,
O=C(O)COc1ccc(Cl)cc1Cl,inactive,
C#CCN1C(=O)COc2cc(F)c(N3C(=O)C4=C(CCCC4)C3=O)cc21,inactive,
CC(C)N(C(=O)COc1nnc(C(F)(F)F)s1)c1ccc(F)cc1,inactive,
CCc1ccc(C(=O)NN(C(=O)c2cc(C)cc(C)c2)C(C)(C)C)cc1,inactive,
CC(C)(C)C(O)C(Oc1ccc(Cl)cc1)n1cncn1 (stereo not given),,47.2 µM (active) and 33.2 µM (active) and 39.7 µM (active)
COP(=S)(OC)Oc1ccc(SC)c(C)c1,inactive,
N#CN,inactive,
